The source made the active and inactive calls.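 The calls were made as follows: active = inhibition at or above 50% relative to wild type and mutant plate controls; inactive = inhibition below 50%.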
assay: loss of swimming-algae plug formation – whole organism, Chlamydomonas reinhardtii, WT vs cilia-less mutant, absorbance, 96-well, primary screen (AID 463189); details: Chlamydomonas reinhardtii gravitaxis, OD600 absorbance, 2 days; at 10 µM; active compounds read high;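 also: 0% = wild type cc124 cells in DMSO and 100% = ciliumless bld1 mutant cells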

SMILES | inhibition
CCOC(=O)Nc1ccc(NCc2ccc(F)cc2)nc1N | 3.93% (inactive)
O=c1cc(N2CCOCC2)oc2c(-c3ccccc3)cccc12 | 15.7% (inactive)
CN1CCc2cc(Cl)c(O)cc2[C@@H](c2ccccc2)C1 | 5.1% (inactive)
N#C/C(=C\c1ccc(O)c(O)c1)C(=O)NCCCNC(=O)/C(C#N)=C/c1ccc(O)c(O)c1 | 1.37% (inactive)
OC[C@H]1O[C@@H](n2cnc3c(Nc4ccccc4)ncnc32)C(O)[C@H]1O (some centres not stated) | -0.892% (inactive)
NC1CONC1=O (configuration not stated) | 8.19% (inactive)
CN(C)C(=O)/N=N/C(=O)N(C)C | -5.45% (inactive)
NC1(C(=O)O)CCCCC1 | -2.27% (inactive)
CC(C)C[C@H](NC(=O)[C@@H](O)[C@H](N)Cc1ccccc1)C(=O)O | 3.44% (inactive)
NCCS(=O)O | 4.12% (inactive)
O=C(O)CCCCCC[C@H]1C(=O)NC(=O)N1CC[C@@H](O)C1CCCCC1 | -0.469% (inactive)
COc1cccc(OC)c1OCCNCC1COc2ccccc2O1 (configuration not stated) | 0.114% (inactive)
Cc1cc2c(cc1Cl)N(C(=O)Nc1ccnc3ccccc13)CC2 | -0.614% (inactive)
CC1(C)C(=O)N(CCN2CCC(C(=O)c3ccc(F)cc3)CC2)c2ccccc21 | 5.57% (inactive)
CNc1cc(NS(=O)(=O)c2ccc(N)cc2)nc(NC)n1 | -3.79% (inactive)
CCCN1C[C@H](CSC)C[C@@H]2c3cccc4[nH]cc(c34)C[C@H]21 | 5.65% (inactive)
NC(=S)NCCCC(N)C(=O)O (configuration not stated) | 0.102% (inactive)
O=C1NCN(c2ccccc2)C12CCN(CCCC(c1ccc(F)cc1)c1ccc(F)cc1)CC2 | -2.36% (inactive)
NC(=Nc1ccccc1)NC(=O)c1nc(Cl)c(N)nc1N | -0.27% (inactive)
OC[C@H]1O[C@@H](n2cnc3cncnc32)[C@H](O)[C@@H]1O | 6.38% (inactive)
OC[C@H]1O[C@@H](n2cnc3c(NC4CCCCC4)ncnc32)[C@H](O)[C@@H]1O | 4.21% (inactive)
OCCN1CCN(CC/C=C2/c3ccccc3Sc3ccc(C(F)(F)F)cc32)CC1 | 15.6% (inactive)
